About 210 (10%) of roughly 2,100 compounds were called active. About 53% were inconclusive and are not listed. Calls come from the whole dose curve; as a rule, active = well fitted inhibition curve with a large enough effect; inconclusive = small, poorly fitted or top-dose-only effect, or effect the other way; inactive = no such curve, though single readings can be large or run the other way. The list shows a part of the results. A call without a number means that no potency is given here.

The record followed here is PubChem BioAssay AID504465 (National Center for Advancing Translational Sciences (NCATS), 2011).
Potency is the fitted concentration of half-maximal effect.

A short description of this test: IN Cell qHTS Assay for Inhibitors of the mTORC1 Signaling Pathway in MEF (Tsc2-/-, p53-/-) Cells: Sytravon. Note: nearly all actives have a fitted effect of over 60% in size. The settings on record: phospho-rpS6 immunofluorescence, 24 h; series mostly up to 38.3 µM. An excerpt:
NIH Molecular Libraries Probe Production Centers Network [MLPCN] NIH Chemical Genomics Center [NCGC] MLPCN Grant: NS059428-01 Assay Submitter (PI): Blenis, John; Hoffman, Greg; Harvard University NCGC Assay Overview: Thee mammalian target of rapamycin (mTOR) is an intracellular serine/threonine kinase Aberrant regulation of mTOR signaling plays a causative role in a number of human diseases, including cancer, benign tumors such as lymphangioleiomyomatosis (LAM) and Tuberous Sclerosis Complex (TSC), and metabolic diseases such as diabetes and obesity. This project aims to identify inhibitors of ribosomal protein S6 (rpS6) phosphorylation. The phosphorylation of rpS6 is a key event downstream of mTOR activation. The assay uses a phospho-specific antibody of phospho-rpS6 to detect inhibitors of mTOR activation. Mutations in the Tsc1 and Tsc2 genes are the underlying genetic lesions responsible for TSC, causing constitutive activation of the mTORC1 pathway and leading to profound effects on cell metabolism. Aberrant metabolism in cancer has recently received significant attention as a target to develop therapeutic agents in the treatment of cancer1. As Tsc2-/- cells have lost the ability to respond to energy and growth factor deprivation, these cells are unable to properly down regulate cellular biosynthetic processes in response to metabolic stress, and are thus extremely sensitive to glucose deprivation-induced death.2 A central goal of this project is to explore the unique cell survival and metabolic properties of cells with Tsc1 or Tsc2 by screening for compounds that selectively target the Tsc2-/- MEFs by screening both Tsc2-/- and WT MEF cell lines. We hope to better understand these aspects of TSC physiology in order to exploit them for therapeutic benefit.
NCGC IN Cell Assay Protocol: For quantitative high throughput analysis of mTORC1 signaling, we developed a cell-based assay for immuno-fluorescence based detection of rpS6 phosphorylation on the Acumen Explorer that will be used a platform for the primary small molecule screen. Mouse embryonic fibroblasts (MEFs) are cultured in 1536-well plates using DMEM + 10% FBS. Twenty-four hrs after plating, test compounds (solubilized in DMSO) are delivered and incubated with the cells for 24 hrs at 37 degree Celsius. Following the incubation, media with compound is aspirated and the cells are fixed in 4% paraformaldehyde (PFA) containing PBS + 0.2% TX-100. Next, PFA is aspirated, cells are washed two times with PBS plus 0.2% TX-100 and the cells are blocked for 1 hr at room temperature (blocking buffer: LiCOR Blocking Buffer plus 0.2% TX-100). This is followed by aspiration and staining with Alexa-488 conjugated-phospho-rpS6 Ser235/236 antibody for 2 hours at room temperature (Cell Signaling Technology # 4803, 1:50 dilution in blocking buffer). Cells are washed two times with PBS plus 0.2% TX-100, and stained with 10 uM propidium iodide (PI) for 20-25 minutes for cell number measurement (1:500 dilution of Hoescht staining is also added for IN Cell imaging). Active wells which are selected (based on Acumen results) are imaged on the IN Cell 1000 (GE Healthcare) using the D360/40X and HQ480/40X excitation filters for the Hoechst and Alexa-488 cytoplasmic stains, respectively. The fluorescence emission filters used were HQ460/40M and HQ535/50M for the Hoechst and Alexa-488 cytoplasmic stains, respectively. The normalized phospho-S6 staining is calculated as the ratio of […] for the single concentration rapamycin control (7.5 nM) and DMSO columns. […] Inhibition of the pathway is defined based on the normalized phospho-S6 intensity in rapamycin treated cells. Each treatment is reported as the % positive cells in the well, where thresholds are defined by selecting wells with the highest and lowest signal and differentiating between the % non-active and % active populations. […]
Background: qHTS replaces the single test concentration by a dilution series.
For `CCOc1ccc(NC(=O)c2cc3c(C)nn(-c4ccccc4)c3s2)cc1`, the Potency is 14.7 µM (active).

Regarding `CCOc1ccc(NC(=O)c2cccn(Cc3cccc(Cl)c3)c2=O)cc1`, the Potency entry is “inactive”.

For the compound `O=c1oc2ccccc2cc1-c1cn2cc(Cc3ccc(F)cc3)sc2n1`, the Potency was 1.65 µM (active).

Regarding `CCc1ccc(-n2nc(C)c3c2NC(=O)CSC3c2ccc(OC)cc2OC)cc1` (centres undefined), the Potency entry was “inactive”.

Regarding `O=C(Nc1ccccc1)N(Cc1ccc2c(c1)OCO2)C1CCN(Cc2ccccc2)CC1`, the Potency entry was “inactive”.

As to `Cc1cccc(CN2CC=C(c3noc(CCC(=O)Nc4ccc(C)c(F)c4)n3)CC2)c1`, the Potency entry is “inactive”.

Regarding `Cc1ccc(-n2c(/C=C/c3ccc(Br)s3)nc3ccccc3c2=O)cc1C`, the Potency entry was “inactive”.

In the case of `COc1ccc2nc(NC(=O)c3nc(S(=O)(=O)Cc4cccc(C)c4)ncc3Cl)sc2c1`, the Potency is 16.5 µM (active).

Consider `Nc1c(C(=O)Nc2cccc(Br)c2)sc2nc3c(cc12)N1CCC3CC1`, for which the Potency entry is “inactive”.
